Experimental findings from PubChem BioAssay (NCI) are described below.

The nature of test [1]: NCI Yeast Anticancer Drug Screen. Data for the rad50 strain (AID 155).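 Further: 0% = growth of vehicle-only cultures of the same strain.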 The conditions noted are these: S. cerevisiae rad50 strain growth inhibition; at 50.0 µM; stronger effect = higher value. In a few lines: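 Compounds were tested on a yeast strain with an engineered DNA damage repair alteration; the reported value is growth inhibition normalised to vehicle treatment.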
Test [2] can be described thus: NCI Yeast Anticancer Drug Screen. Data for the mec2-1 strain (AID 157). The conditions noted are these: S. cerevisiae mec2-1 strain, at 50.0 µM, stronger effect = higher value. The gist of the method: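 Yeast mec2-1 mutant treated with compound. Readout: growth inhibition vs vehicle controls.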
Test [3] can be described thus: NCI Yeast Anticancer Drug Screen. Data for the sgs1 mgt1 strain (AID 161).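 Further: 0% = growth of cultures given vehicle only.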 The conditions noted are these: S. cerevisiae sgs1 mgt1 strain, at 50.0 µM, stronger effect = higher value. The gist of the method: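 Genetically altered yeast, compound exposure, growth inhibition relative to vehicle.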
A short description of test [4]: NCI Yeast Anticancer Drug Screen. Data for the cln2 rad14 strain (AID 165).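 Further: 0% = growth equal to vehicle treated cultures.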 The conditions noted are these: S. cerevisiae cln2 rad14 strain, at 50.0 µM, stronger effect = higher value. In a few lines:
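cln2 rad14 yeast strain; compound exposure; growth inhibition read vs vehicle controls.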

A short description of test [5]: NCI Yeast Anticancer Drug Screen. Data for the bub3 strain (AID 167). The conditions noted are these: S. cerevisiae bub3 mutant strain, at 50.0 µM, stronger effect = higher value. The gist of the method: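 Growth of a checkpoint-deficient yeast mutant is measured after compound exposure. Values represent inhibition relative to vehicle.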
Test [6] in a line: NCI Yeast Anticancer Drug Screen. Data for the mlh1 rad18 strain (AID 175). The settings on record: S. cerevisiae mlh1 rad18 strain growth inhibition; at 50.0 µM; stronger effect = higher value. The gist of the method: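 Yeast w/ defined DNA-repair lesions; compound exposure; growth vs vehicle controls → % inhibition.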

The panel holds about 79,000 compounds, 15% with a hit somewhere; the sample as a whole holds those more often. A number with no mark means an inactive call. The source made the active and inactive calls. No stated cut-off is given here; in the data, active means growth inhibition above about 70%; inactive means the rest.

On to `O=C(O)C(O)c1ccc(Cl)cc1Cl` (stereo not given), for which the growth inhibition was 1.3% in test [1]; -5.85% in test [2]; 10.9% in test [3]; 7.25% in test [4]; -19.3% in test [5]; 1.35% in test [6].

On to `CCSC1OC(C(COC(C)=O)OC(C)=O)C(OC(C)=O)C1NC(=O)OCc1ccccc1` (stereo not given), for which the growth inhibition is -0.05% in test [1]; 5.75% in test [2]; -4.5% in test [3]; 7.2% in test [4]; 1% in test [5]; -18.1% in test [6].

As for `COc1cc(NCCN2CCOCC2)c([N+](=O)[O-])cc1OC`, the growth inhibition in test [1] is 22.3%; in test [2], 12.1%; in test [3], 8.25%; in test [4] it was 2.6%; in test [5], -0.65%; in test [6] it was 8.15%.

On to `CNC(=O)OCc1c(COC(=O)NC)c(-c2ccc(F)cc2)n2c1CCC2`, for which the growth inhibition in test [1] was 23.8%; in test [2] it was 12.7%; in test [3], -15.9%; in test [4], 18.7%; in test [5], 7.55%; in test [6] it was 52.6%.

Consider `CCCCOC(=O)C12CCCCC1O2` (stereo not given), for which the growth inhibition in test [1] is -29.1%; in test [2], -29.9%; in test [3], -12.8%; in test [4] it was 2.55%; in test [5], -29.1%; in test [6], -0.55%.

`CC(=O)CC1CCC(CC(C)=O)CC1` (stereo not given): the growth inhibition in test [1] was 13.1%; in test [2], 7.2%; in test [3], -13.3%; in test [4], -66.3%; in test [5], -4.1%; in test [6] it was -23.5%.

In the case of `CC(C)=CC1C(CO)C1(C)C` (stereo not given), the growth inhibition in test [1] is -7.8%; in test [2], -17.2%; in test [3] it was 23.8%; in test [4], -16.6%; in test [5], -6.25%; in test [6] it was -16.9%.

With `O=[N+]([O-])C(=C(N1CCOCC1)N1CCOCC1)/C(Cl)=C(\Cl)Br`, the growth inhibition in test [1] was -19.2%; in test [2], -1.1%; in test [3], -0.6%; in test [4], -14.1%; in test [5], 4.5%; in test [6], 2.55%.

Consider `CN(C)CCNc1nnc(NCCN(C)C)c2cc3ccccc3cc12`, for which the growth inhibition in test [1] was -0.7%; in test [2], 27.3%; in test [3], -2.45%; in test [4], 10.5%; in test [5], -1.4%; in test [6] it was 7.45%.

With `CC(=O)NCC1OC2COC(c3ccccc3)OC2C2N=C(c3ccccc3)OC12` (stereo not given), the growth inhibition in test [1] was -9.45%; in test [2], 1.3%; in test [3], 8.5%; in test [4], 7.8%; in test [5] it was 14.8%; in test [6], 81.8% (active).

Regarding `O=C(COc1ccc(Cl)cc1C(=O)O)NCc1ccc([N+](=O)[O-])cc1`, the growth inhibition was -9.45% in test [1]; 8.1% in test [2]; 20.8% in test [3]; -10.9% in test [4]; -9.85% in test [5]; -24.6% in test [6].

Take `Nc1ccc(S(=O)(=O)O)c(N)c1`: the growth inhibition in test [1] was 10.2%; in test [2], 9.05%; in test [3] it was -3.5%; in test [4], -0.3%; in test [5], 13.1%; in test [6], 3.95%.

With `O=S(=O)(c1ccccc1)C1C2CCC(O2)C1S(=O)(=O)c1ccccc1` (stereo not given), the growth inhibition is 19.4% in test [1]; 7.8% in test [2]; 15.7% in test [3]; 30.9% in test [4]; 29.6% in test [5]; 10.1% in test [6].

On to `Cc1[nH]ccc(=O)c1OC(=O)C12CC3CC(CC(C3)C1)C2`, for which the growth inhibition was 15.8% in test [1]; 16.6% in test [2]; 36% in test [3]; 19.2% in test [4]; 2.7% in test [5]; 23% in test [6].

With `CCc1ccccc1NC(=O)Sc1cccc(C)c1`, the growth inhibition in test [1] is -3%; in test [2] it was 27%; in test [3], 25.6%; in test [4] it was -12.9%; in test [5], 23%; in test [6], -28.9%.

For the molecule `C=CCN1/C(=C(\C#N)c2nc3ccccc3[nH]2)Sc2c1nc[nH]c2=O`, the growth inhibition in test [1] was -51.6%; in test [2], -27.9%; in test [3] it was -32%; in test [4], -32%; in test [5], -32.9%; in test [6] it was -49.8%.

Regarding `Cc1cc(OCC(=O)O)c(Cl)cc1Cl`, the growth inhibition in test [1] is -13.4%; in test [2] it was -9.7%; in test [3], -50.5%; in test [4], -22.9%; in test [5], -17.9%; in test [6] it was -11.7%.

`O=c1c2ccccc2nc(-c2ccccc2)n1/N=C/c1ccccc1O`: the growth inhibition was 1.15% in test [1]; 38.8% in test [2]; 34.6% in test [3]; -5.65% in test [4]; 32.9% in test [5]; 27.1% in test [6].

As for `COc1ccc(-c2coc3c4c(c5c(c3c2=O)OC(C)(C)CC5)OC(C)(C)C=C4)cc1OC`, the growth inhibition in test [1] is 11.3%; in test [2], 10.8%; in test [3], 15.7%; in test [4], 38%; in test [5], 18.1%; in test [6] it was 39.5%.

As to `Nc1cc(N)nc(S(=O)(=O)O)n1`, the growth inhibition was -5.75% in test [1]; -12.9% in test [2]; -4.7% in test [3]; -25.9% in test [4]; 3.6% in test [5]; -12.9% in test [6].
